Laboratory results taken from PubChem BioAssay (Tox21).
Where “and” joins values, the source holds several entries; their conditions need not be identical. Equal entries are not always repeated. Records with an inconclusive call do not appear. Where a call stands in place of a potency, no number is given. The source holds several records for some structures; these can differ, active in one and inactive in another. Calls of active or inactive are those of the source. Unless noted, calls come from the whole dose curve; as a rule, active = well fitted curve in the direction sought with a large enough effect in the repeat runs; inconclusive = weak or mixed curves; inactive = no such curve, though single readings can be large; an effect the other way counts as inactive or inconclusive. Starred links: 1 amine or outer side, 2 acyl side, 3 side chain; linkers in the order of their positions; H or OH if unused. Positions of bridges follow the written chain, without caps; N, C: chain ends. Non-standard residues stand in square brackets, D forms with d. Residues, ends and D or L forms follow the SMILES beside them. Chains are numbered I, II in the order given. Actinocin(9to1) = Cc1c2oc3c(C)ccc(C(=O)[*:1])c3nc-2c(C(=O)[*:2])c(N)c1=O; NMeV = CN[C@H](C(=O)O)C(C)C; Sar = CNCC(=O)O

Key:
[1] = qHTS assay to identify aromatase inhibitors - cell viability counter screen (AID 743084); settings: MCF-7 aro ERE viability, CellTiter-Fluor, 24 h; series mostly up to 70.3 µM;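 note: cells stimulated with testosterone during compound exposure; nearly all actives have a fitted effect of over 55% in size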; note: potency is the fitted concentration of half-maximal effect
[2] = molecular target: Aryl hydrocarbon receptor (Homo sapiens) (UniProt P35869); test: qHTS assay to identify small molecule that activate the aryl hydrocarbon receptor (AhR) signaling pathway (AID 743085); settings: HepG2 AhR-luc (HG2L7.5c1), luciferase, 24 h; series mostly up to 70.3 µM;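 note: HG2L7.5c1 human HepG2 liver cells with stably integrated DRE-driven firefly reporter; nearly all actives have a fitted effect of over 15% in size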
Chain of Aryl hydrocarbon receptor (Homo sapiens) (P35869 whole entry, looked up): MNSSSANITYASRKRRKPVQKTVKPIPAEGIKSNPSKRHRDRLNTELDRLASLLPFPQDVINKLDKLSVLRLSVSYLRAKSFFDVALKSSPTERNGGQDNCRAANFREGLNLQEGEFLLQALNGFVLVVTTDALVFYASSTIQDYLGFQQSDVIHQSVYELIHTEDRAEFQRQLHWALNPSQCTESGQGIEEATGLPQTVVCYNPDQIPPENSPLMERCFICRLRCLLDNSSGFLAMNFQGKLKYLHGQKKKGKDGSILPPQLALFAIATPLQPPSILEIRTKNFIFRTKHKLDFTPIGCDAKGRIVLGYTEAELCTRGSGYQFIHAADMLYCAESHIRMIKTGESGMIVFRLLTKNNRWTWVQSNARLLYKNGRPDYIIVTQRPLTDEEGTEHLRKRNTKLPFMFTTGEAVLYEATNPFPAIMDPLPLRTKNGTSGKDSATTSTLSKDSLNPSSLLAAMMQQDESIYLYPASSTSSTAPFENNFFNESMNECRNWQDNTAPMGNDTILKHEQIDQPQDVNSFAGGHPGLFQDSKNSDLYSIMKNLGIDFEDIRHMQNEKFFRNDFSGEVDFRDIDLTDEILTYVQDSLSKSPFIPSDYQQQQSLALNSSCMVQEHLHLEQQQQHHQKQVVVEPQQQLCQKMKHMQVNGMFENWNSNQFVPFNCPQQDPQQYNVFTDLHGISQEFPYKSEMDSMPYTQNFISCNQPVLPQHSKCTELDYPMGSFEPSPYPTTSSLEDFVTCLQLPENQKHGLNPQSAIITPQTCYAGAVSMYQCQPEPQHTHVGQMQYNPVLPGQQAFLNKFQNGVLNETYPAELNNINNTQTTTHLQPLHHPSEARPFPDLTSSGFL
Procedure, shortened: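 A multiplexed format paired cell viability (CellTiter-Fluor fluorescence) with AhR-dependent luciferase output (ONE-Glo luminescence) in the same wells of HepG2 DRE-luc cells after 24 h compound exposure at 37C.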

[3] = qHTS assay to identify small molecule that activate the aryl hydrocarbon receptor (AhR) signaling pathway - cell viability counter screen (AID 743086); settings: HepG2-AhR-luc viability, CellTiter-Fluor, 24 h; series mostly up to 70.3 µM; note: nearly all actives have a fitted effect of over 45% in size; note: potency is the fitted concentration of half-maximal effect
Procedure, shortened: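 Cytotoxicity counter screen: CellTiter-Fluor signal (30 min, 37 C) in 4000 HepG2 cells/well carrying the DRE-luciferase reporter, following 24 h compound exposure at 37 C.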

[4] = molecular target: Peroxisome proliferator-activated receptor gamma (Homo sapiens) (UniProt P37231); test: qHTS assay to identify small molecule agonists of the peroxisome proliferator-activated receptor gamma (PPARg) signaling pathway (AID 743094; active = well fitted activation curve with a large enough effect in the signal ratio in the repeat runs, not every such curve was filed as active; the % refers to the signal ratio; note: potency is the fitted concentration of half-maximal effect); settings: HEK293H PPARg-UAS-bla, beta-lactamase FRET ratio, 17 h; series mostly up to 57 µM
Chain of Peroxisome proliferator-activated receptor gamma (Homo sapiens) (P37231 whole entry, looked up): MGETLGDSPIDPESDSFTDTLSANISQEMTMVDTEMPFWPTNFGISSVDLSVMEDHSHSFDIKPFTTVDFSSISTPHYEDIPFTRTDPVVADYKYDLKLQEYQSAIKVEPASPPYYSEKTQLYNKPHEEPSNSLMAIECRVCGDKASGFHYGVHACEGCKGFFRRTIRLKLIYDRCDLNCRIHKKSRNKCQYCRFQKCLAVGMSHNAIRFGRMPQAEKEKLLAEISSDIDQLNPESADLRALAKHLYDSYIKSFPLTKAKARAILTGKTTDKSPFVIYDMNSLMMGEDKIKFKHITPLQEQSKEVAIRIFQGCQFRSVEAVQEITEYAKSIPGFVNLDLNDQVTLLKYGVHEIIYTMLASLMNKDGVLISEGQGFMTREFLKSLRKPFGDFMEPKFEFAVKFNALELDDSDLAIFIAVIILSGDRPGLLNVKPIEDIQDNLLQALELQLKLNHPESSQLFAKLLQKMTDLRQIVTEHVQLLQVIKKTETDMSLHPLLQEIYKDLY
Procedure, shortened: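 Cell-based bla reporter, HEK293H background, PPARg-driven UAS. Pre-incubation 5 h, 37C, 5% CO2. Compound 17 h, 37C. Substrate 1 h RT; fluorescence.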

[5] = molecular target: Peroxisome proliferator-activated receptor gamma (Homo sapiens) (UniProt P37231); test: qHTS assay to identify small molecule antagonists of the peroxisome proliferator-activated receptor gamma (PPARg) signaling pathway (AID 743191; calls by dose curve; note: nearly all actives have a fitted effect of over 30% in size); settings: HEK293H PPARg-UAS-bla, beta-lactamase ratio, antagonist, 17 h; series mostly up to 62.6 µM
Procedure, shortened: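 Beta-lactamase reporter under UAS control in HEK293H PPARg-bla cells; compound treatment 17 h at 37C. Read-out: fluorescence intensity after 1 h room-temperature incubation with LiveBLAzer B/G FRET substrate.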

[6] = qHTS assay to identify small molecule antagonists of the peroxisome proliferator-activated receptor gamma (PPARg) signaling pathway - cell viability counter screen (AID 743194); settings: PPARg-bla HEK293H viability, CellTiter-Glo luminescence, 17 h, co-treated with 50 nM rosiglitazone; series mostly up to 62.6 µM; note: nearly all actives have a fitted effect of over 55% in size; note: potency is the fitted concentration of half-maximal effect
Procedure, shortened: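 Viability was measured as CellTiter-Glo luminescence in GeneBLAzer PPARg UAS-bla HEK293H cells. These cells had been exposed 17 h at 37 C to compounds together with rosiglitazone at 50 nM final, with the beta-lactamase readout taken in the same wells.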

[7] = qHTS assay for small molecule agonists of the antioxidant response element (ARE) signaling pathway (AID 743202; active = well fitted activation curve with a large enough effect in the signal ratio in the repeat runs, not every such curve was filed as active; the % refers to the signal ratio; note: potency is the fitted concentration of half-maximal effect); settings: HepG2 ARE-bla reporter, beta-lactamase FRET, 16 h; series mostly up to 73.3 µM
Procedure, shortened: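 Beta-lactamase reporter activity, read as fluorescence intensity, reflects ARE/Nrf2 pathway induction in HepG2 cells after 16 h compound exposure at 37 C; substrate loading was 2 h at room temperature.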

[8] = qHTS assay for small molecule agonists of the antioxidant response element (ARE) signaling pathway - cell viability counter screen (AID 743203; calls by dose curve; note: nearly all actives have a fitted effect of over 55% in size; note: potency is the fitted concentration of half-maximal effect); settings: ARE-bla HepG2 viability, CellTiter-Glo luminescence, 16 h; series mostly up to 73.3 µM
Procedure, shortened: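 Measured in the same wells as the beta-lactamase ARE reporter, this read-out is CellTiter-Glo luminescence from HepG2 ARE-bla cells given compounds for 16 hrs.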

[9] = qHTS assay for small molecule activators of the heat shock response signaling pathway - cell viability counter screen (AID 743209); settings: HSE-bla HeLa viability, CellTiter-Glo luminescence, 5 h; series mostly up to 62.6 µM; note: nearly all actives have a fitted effect of over 50% in size; note: potency is the fitted concentration of half-maximal effect
Procedure, shortened: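 Same-well multiplex: after 2.5 h room-temperature incubation with LiveBLAzer B/G substrate and fluorescence reading, CellTiter-Glo reagent was added to HSE-bla HeLa cells that had received compound for 5 h at 37 C; luminescence read after 30 min.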

[10] = qHTS assay for small molecule activators of the heat shock response signaling pathway (AID 743210; active = well fitted activation curve with a large enough effect in the signal ratio in the repeat runs, with a control signal flat, not every such curve was filed as active; the % refers to the signal ratio; note: potency is the fitted concentration of half-maximal effect;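 for activation: HeLa cells with beta-lactamase reporter driven by heat shock elements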); settings: HeLa HSE-bla reporter, beta-lactamase ratio, 5 h; series mostly up to 62.6 µM
Procedure, shortened: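 Fluorescence from a cleaved B/G FRET substrate (2.5 h, room temp) reports HSE-driven beta-lactamase in HeLa cells treated 5 h at 37 C with DMSO-dissolved compounds.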

Structure (SMILES) | Potency [1] | Potency [2] | Potency [3] | Potency [4] | Potency [5] | Potency [6] | Potency [7] | Potency [8] | Potency [9] | Potency [10]
O=C(Cl)c1cccc(C(=O)Cl)c1 | inactive | inactive | inactive | inactive | inactive | inactive | inactive | inactive | inactive | inactive
CC(C)C(=O)c1c(C(C)C)nn2ccccc12 | inactive | inactive | inactive | inactive |  | inactive | inactive | inactive |  | inactive
CCCCN(CCO)CCCC | inactive | inactive | inactive | inactive | inactive | inactive | inactive | inactive | inactive | inactive
CC(=O)CC(C)=O | inactive | inactive | inactive | inactive |  | inactive | inactive | inactive | inactive | inactive
COC(=O)c1cccc(C(=O)OC)c1 | inactive | inactive | inactive | inactive | inactive | inactive | inactive | inactive | inactive | inactive
NC(N)=NC(=O)Cc1c(Cl)cccc1Cl | inactive | inactive | inactive | inactive | inactive | inactive |  | inactive | inactive | 
OCC(CO)N[C@H]1C[C@](O)(CO)[C@@H](O)[C@H](O)[C@H]1O | inactive | inactive | inactive | inactive | inactive | inactive |  | inactive | inactive | inactive
CCCCC/C=C/CC1CC(=O)OC1=O (stereo not given) | inactive | inactive | inactive | inactive |  | inactive | inactive |  | inactive | inactive
CCCCCCCCCCCC[N+](C)(C)C | inactive | inactive | inactive | inactive | inactive |  | 8.61 µM (active) | inactive and 48.6 µM (active) and 61.1 µM (active) |  | inactive
CN(C)c1ccc(C(=C2C=CC(=[N+](C)C)C=C2)c2ccccc2)cc1 | 1.93 µM (active) | inactive | inactive and 1.93 µM (active) | 26.8 µM (active) |  | 61.7 nM (active) and 668 nM (active) |  | 545 nM (active) and 2.98 µM (active) |  | 
Clc1ccc2c(c1)C(N1CCNCC1)=Nc1ccccc1O2 | inactive | inactive | inactive | inactive | inactive |  |  | 54.5 µM (active) and inactive | inactive | 
O=S(=O)(O)c1ccc2nc(-c3ccccc3)[nH]c2c1 | inactive | inactive | inactive | inactive | inactive | inactive | inactive | 20.6 µM (active) and inactive |  | inactive
CC1=C(C=O)C(C)(C)CC=C1 | inactive | inactive | inactive | inactive | inactive |  |  | inactive | inactive | inactive
CCCCC(CC)COC(=O)CC(C(=O)OCC(CC)CCCC)S(=O)(=O)O (stereo not given) | inactive | inactive | inactive | inactive |  |  |  | 58.8 µM (active) and 54.5 µM (active) | 52.9 µM (active) | 
CCCCCC(=O)O[C@]1(C(C)=O)CC[C@H]2[C@@H]3CCC4=CC(=O)CC[C@]4(C)[C@H]3CC[C@@]21C | inactive | inactive | inactive | inactive |  |  |  | 54.1 µM (active) | inactive | 
CCCCCCCCCCCCCC[P+](CCCC)(CCCC)CCCC | 17.1 µM (active) and 19.3 µM (active) | inactive | 68.2 µM (active) and 54.5 µM (active) |  |  | 3.45 µM (active) and 3.47 µM (active) |  | 15.3 µM (active) and 10.9 µM (active) | 6.88 µM (active) and 13.8 µM (active) | 
CC(C)(C)c1cc(C(C)(C)C)c(O)c(C(C)(C)C)c1 | inactive | inactive | inactive |  |  | inactive |  | inactive | 54.9 µM (active) and 49 µM (active) | 
CC(C)(C)c1ccc(O)c(C(C)(C)C)c1 | 48.4 µM (active) and 48.6 µM (active) | inactive | inactive | inactive |  | 48.8 µM (active) and 38.9 µM (active) |  | 61.1 µM (active) | 48.8 µM (active) and 43.6 µM (active) | 
Cc1c2oc3c(C)ccc(C(=O)N[C@@H]4C(=O)N[C@H](C(C)C)C(=O)N5CCC[C@H]5C(=O)N(C)CC(=O)N(C)[C@@H](C(C)C)C(=O)O[C@@H]4C)c3nc-2c(C(=O)N[C@@H]2C(=O)N[C@H](C(C)C)C(=O)N3CCC[C@H]3C(=O)N(C)CC(=O)N(C)[C@@H](C(C)C)C(=O)O[C@@H]2C)c(N)c1=O (I: T[dV]P[Sar][NMeV] / II: T[dV]P[Sar][NMeV]; ester I:1-I:C, II:1-II:C; linker I:N-II:N via Actinocin(9to1)) | 7.48 µM (active) | inactive | 18.8 nM (active) and 14.9 µM (active) |  |  |  |  |  |  | inactive
[Cl][In]([Cl])[Cl] | inactive | inactive | inactive |  |  |  |  | inactive | inactive | 
COc1ccc(COC(C)=O)cc1 | inactive | inactive | inactive |  |  | inactive | inactive | inactive | inactive | inactive and 54.9 µM (active)
Cc1ccc(S(=O)(=O)Oc2ccc(N=Nc3ccc(-c4ccc(N=Nc5c(O)ccc6cc(S(=O)(=O)O)cc(S(=O)(=O)O)c56)c(C)c4)cc3C)cc2)cc1 | 10.9 µM (active) and 10 µM (active) | inactive | 9.73 µM (active) and 14.1 µM (active) |  |  | inactive |  | inactive | inactive | inactive
